# In the supplement of paper PMC6555819:
# What was measured:
# Experiment in all cases: PBM binding z-score (relative to random genomic background probes); higher = stronger binding; sequences stand for … in GC…GCGATTGACAGCGTAGAATGAAGG
# [1] = tested on: RARb homodimer (NR concentration 270 nM)
# Outline: (§1)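 Scanned fluorescence from custom Agilent 4×180K protein-binding microarrays was regression-normalized. Binding z-scores use random background probes as reference. Ligand-free nuclear receptor dimers were incubated on the arrays for 1 h and detected with antibodies against each partner (one per run).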
# [2] = tested on: RARg:RXRa (NR concentration 270 nM, RXRa partner concentration 90 nM)
# Outline: as §1
# [3] = tested on: RARg homodimer (NR concentration 270 nM)
# Outline: as §1
# [4] = tested on: RXRa DBDmut IVT, anti-RXR (DBD mutation: RXRa K156A/R161A, NR concentration 90 nM)
# Outline: as §1
# [5] = tested on: RXRa homodimer (NR concentration 180 nM)
# Outline: as §1
# [6] = tested on: THRa:RXRa (NR concentration 90 nM, RXRa partner concentration 90 nM)
# Outline: as §1
# [7] = tested on: THRa homodimer (NR concentration 90 nM)
# Outline: as §1
# [8] = tested on: VDR homodimer (NR concentration 270 nM)
# Outline: as §1
sequence,measurement,setting,value
GTACCAAGGTGAATAGGTCCTTGATGAGTAGGCG,PBM binding z-score,[1],0.586
same,PBM binding z-score,[2],0.974
same,PBM binding z-score,[3],0.683
same,PBM binding z-score,[4],-0.522
same,PBM binding z-score,[5],0.785
same,PBM binding z-score,[6],1.23
same,PBM binding z-score,[7],0.287
same,PBM binding z-score,[8],-0.46
CCTACTGGGCCATCAGGTCATTGAAATCAACGTT,PBM binding z-score,[1],2.46
same,PBM binding z-score,[2],1.85
same,PBM binding z-score,[3],2.14
same,PBM binding z-score,[4],0.155
same,PBM binding z-score,[5],1.18
same,PBM binding z-score,[6],3.07
same,PBM binding z-score,[7],2.88
same,PBM binding z-score,[8],1.02
GCTAGTTGGTCAGTAAAGGGTCACACACCGGTCG,PBM binding z-score,[1],4.43
same,PBM binding z-score,[2],4.33
same,PBM binding z-score,[3],3.73
same,PBM binding z-score,[4],0.428
same,PBM binding z-score,[5],3.78
same,PBM binding z-score,[6],2.77
same,PBM binding z-score,[7],0.995
same,PBM binding z-score,[8],1.74
CCGACTGGGGCATAAAGGTTACCATACCATCCGG,PBM binding z-score,[1],2.16
same,PBM binding z-score,[2],1.92
same,PBM binding z-score,[3],1.79
same,PBM binding z-score,[4],-0.788
same,PBM binding z-score,[5],1.63
same,PBM binding z-score,[6],1.19
same,PBM binding z-score,[7],-0.376
same,PBM binding z-score,[8],0.423
ACAATGAGGTTAAGATCAGGGAAACAGAATACAT,PBM binding z-score,[1],0.906
same,PBM binding z-score,[2],2.33
same,PBM binding z-score,[3],1.7
same,PBM binding z-score,[4],1.33
same,PBM binding z-score,[5],2.53
same,PBM binding z-score,[6],2.51
same,PBM binding z-score,[7],0.954
same,PBM binding z-score,[8],0.941
GCTTGTAGATCAAGGTTACGAAAGACTAAGCTAA,PBM binding z-score,[1],0.837
same,PBM binding z-score,[2],0.713
same,PBM binding z-score,[3],0.558
same,PBM binding z-score,[4],0.173
same,PBM binding z-score,[5],1.09
same,PBM binding z-score,[6],1.81
same,PBM binding z-score,[7],0.263
same,PBM binding z-score,[8],-0.274
ATATGTAGGTAAGCTGGGGTCATTCAGACTAGGC,PBM binding z-score,[1],3.48
same,PBM binding z-score,[2],3.82
same,PBM binding z-score,[3],2.24
same,PBM binding z-score,[4],1.8
same,PBM binding z-score,[5],5.36
same,PBM binding z-score,[6],4.65
same,PBM binding z-score,[7],3.38
same,PBM binding z-score,[8],4.3
TCTGCTAGGTCGACGATGGTCAGCTAATCTGCTA,PBM binding z-score,[1],0.457
same,PBM binding z-score,[2],0.664
same,PBM binding z-score,[3],0.829
same,PBM binding z-score,[4],0.128
same,PBM binding z-score,[5],0.321
same,PBM binding z-score,[6],0.669
same,PBM binding z-score,[7],-0.884
same,PBM binding z-score,[8],-0.845
CGAACTAGTTCAGAACAGGACAGTGAAGGATGAT,PBM binding z-score,[1],0.329
same,PBM binding z-score,[2],0.335
same,PBM binding z-score,[3],0.706
same,PBM binding z-score,[4],1.18
same,PBM binding z-score,[5],0.233
same,PBM binding z-score,[6],1.8
same,PBM binding z-score,[7],-0.53
same,PBM binding z-score,[8],0.226
CGAACTAGGTCATGGACAGTGAATCTCCGCACGC,PBM binding z-score,[1],2.85
same,PBM binding z-score,[2],3.94
same,PBM binding z-score,[3],4.35
same,PBM binding z-score,[4],1.84
same,PBM binding z-score,[5],3.21
same,PBM binding z-score,[6],2.94
same,PBM binding z-score,[7],1.16
same,PBM binding z-score,[8],0.367
GCGACTGGGGCAAAGCTGGTTACCATAAGGTTGG,PBM binding z-score,[1],0.208
same,PBM binding z-score,[2],0.0391
same,PBM binding z-score,[3],0.0418
same,PBM binding z-score,[4],0.0315
same,PBM binding z-score,[5],-0.0119
same,PBM binding z-score,[6],0.398
same,PBM binding z-score,[7],-0.232
same,PBM binding z-score,[8],-0.208
CCTTACGGGTCACCGACAGGTTATAGCATTTGGA,PBM binding z-score,[1],3.79
same,PBM binding z-score,[2],6.61
same,PBM binding z-score,[3],5.55
same,PBM binding z-score,[4],1.12
same,PBM binding z-score,[5],6.11
same,PBM binding z-score,[6],3.23
same,PBM binding z-score,[7],0.772
same,PBM binding z-score,[8],1.09
CGTCCAACGTCATAGGAGGTCAGTGAAGACAGAT,PBM binding z-score,[1],2.87
same,PBM binding z-score,[2],1.79
same,PBM binding z-score,[3],2.24
same,PBM binding z-score,[4],0.609
same,PBM binding z-score,[5],1.59
same,PBM binding z-score,[6],3.15
same,PBM binding z-score,[7],0.654
same,PBM binding z-score,[8],1.02
GCTTGTAGATCAGGGTTAAGAAAGACTAAGCTAA,PBM binding z-score,[1],0.053
same,PBM binding z-score,[2],0.416
same,PBM binding z-score,[3],0.152
same,PBM binding z-score,[4],0.053
same,PBM binding z-score,[5],0.823
same,PBM binding z-score,[6],0.939
same,PBM binding z-score,[7],-0.435
same,PBM binding z-score,[8],0.148
TCTTGTAGATCAATAGAGGATAAGAAAGTGCGCT,PBM binding z-score,[1],-0.566
same,PBM binding z-score,[2],0.208
same,PBM binding z-score,[3],0.365
same,PBM binding z-score,[4],0.919
same,PBM binding z-score,[5],0.16
same,PBM binding z-score,[6],1.5
same,PBM binding z-score,[7],-0.588
same,PBM binding z-score,[8],0.0606
CAAACTAGGTCACCGGAAGGACAAAGTCCGCATG,PBM binding z-score,[1],4.21
same,PBM binding z-score,[2],6.38
same,PBM binding z-score,[3],6.15
same,PBM binding z-score,[4],1.54
same,PBM binding z-score,[5],3.82
same,PBM binding z-score,[6],3.81
same,PBM binding z-score,[7],2.12
same,PBM binding z-score,[8],1.38
ATCGAAAGGTCGTGAGGTGAGTCTACAGAAAGGC,PBM binding z-score,[1],3.17
same,PBM binding z-score,[2],4.64
same,PBM binding z-score,[3],3.92
same,PBM binding z-score,[4],1.06
same,PBM binding z-score,[5],5.19
same,PBM binding z-score,[6],3.48
same,PBM binding z-score,[7],1.43
same,PBM binding z-score,[8],1.09
ATCTCTAGGTAAGTCTCAGTTCAGTGAAGAACGC,PBM binding z-score,[1],1.02
same,PBM binding z-score,[2],0.158
same,PBM binding z-score,[3],0.271
same,PBM binding z-score,[4],0.813
same,PBM binding z-score,[5],0.0582
same,PBM binding z-score,[6],1.07
same,PBM binding z-score,[7],1.23
same,PBM binding z-score,[8],1.72
CTTCGGAGGACAGAAGGTCAGAGCTGTCCGCTTT,PBM binding z-score,[1],3.32
same,PBM binding z-score,[2],3.58
same,PBM binding z-score,[3],3.53
same,PBM binding z-score,[4],-0.00556
same,PBM binding z-score,[5],2.14
same,PBM binding z-score,[6],2.31
same,PBM binding z-score,[7],-0.137
same,PBM binding z-score,[8],-0.0466
CGTCCAAGGTGAGCAGGTCAGTGAAAGCGACGTG,PBM binding z-score,[1],2.7
same,PBM binding z-score,[2],2.24
same,PBM binding z-score,[3],2.37
same,PBM binding z-score,[4],-0.254
same,PBM binding z-score,[5],1.09
same,PBM binding z-score,[6],2
same,PBM binding z-score,[7],0.649
same,PBM binding z-score,[8],-0.353
TCTTGTAGATCTAGCAGGTTAAGAAAGCCTGAGT,PBM binding z-score,[1],0.195
same,PBM binding z-score,[2],-0.205
same,PBM binding z-score,[3],-0.19
same,PBM binding z-score,[4],0.705
same,PBM binding z-score,[5],0.231
same,PBM binding z-score,[6],0.286
same,PBM binding z-score,[7],-0.115
same,PBM binding z-score,[8],-0.0564
TCGAGCAGGTTACCAATGGGGCATTCAGCTTTCT,PBM binding z-score,[1],0.557
same,PBM binding z-score,[2],1.36
same,PBM binding z-score,[3],0.389
same,PBM binding z-score,[4],-0.436
same,PBM binding z-score,[5],0.616
same,PBM binding z-score,[6],0.235
same,PBM binding z-score,[7],-0.786
same,PBM binding z-score,[8],-0.843
CCTACTGGGCCAAGGTCATTGATCAGTCAAAGCA,PBM binding z-score,[1],3.43
same,PBM binding z-score,[2],3.59
same,PBM binding z-score,[3],2.83
same,PBM binding z-score,[4],1.19
same,PBM binding z-score,[5],3.08
same,PBM binding z-score,[6],3.49
same,PBM binding z-score,[7],2.36
same,PBM binding z-score,[8],2.15
CCTAGTTGGTCAAAGTCACACACGCTATAGGTAC,PBM binding z-score,[1],1.28
same,PBM binding z-score,[2],0.912
same,PBM binding z-score,[3],1.23
same,PBM binding z-score,[4],0.833
same,PBM binding z-score,[5],0.561
same,PBM binding z-score,[6],0.212
same,PBM binding z-score,[7],0.467
same,PBM binding z-score,[8],0.811
ATCGAAAGGCCGTGAGGTGAGTATACAGAAAGGC,PBM binding z-score,[1],0.911
same,PBM binding z-score,[2],1.47
same,PBM binding z-score,[3],1.42
same,PBM binding z-score,[4],-0.765
same,PBM binding z-score,[5],0.904
same,PBM binding z-score,[6],1.93
same,PBM binding z-score,[7],0.902
same,PBM binding z-score,[8],-0.0558
ATCTCTAGGTAAAGATAGATCAGTGAATGCAAAT,PBM binding z-score,[1],-0.493
same,PBM binding z-score,[2],0.264
same,PBM binding z-score,[3],0.561
same,PBM binding z-score,[4],-0.154
same,PBM binding z-score,[5],-0.137
same,PBM binding z-score,[6],0.0339
same,PBM binding z-score,[7],-0.214
same,PBM binding z-score,[8],-0.0693
CCTATTGGGCCAAAAAGGTCATTGATGCCGATAA,PBM binding z-score,[1],4.34
same,PBM binding z-score,[2],4.44
same,PBM binding z-score,[3],4.07
same,PBM binding z-score,[4],0.773
same,PBM binding z-score,[5],4.53
same,PBM binding z-score,[6],3.25
same,PBM binding z-score,[7],0.389
same,PBM binding z-score,[8],2.18
GCTAGTTGGACAGTAAAAGGTCACACACCGGTCG,PBM binding z-score,[1],5.22
same,PBM binding z-score,[2],4.89
same,PBM binding z-score,[3],4.27
same,PBM binding z-score,[4],0.31
same,PBM binding z-score,[5],4.94
same,PBM binding z-score,[6],3.55
same,PBM binding z-score,[7],1.71
same,PBM binding z-score,[8],1.59
GCTGCTAAGTCAACTGATGGTCAGCTAAAGCTCG,PBM binding z-score,[1],0.11
same,PBM binding z-score,[2],0.204
same,PBM binding z-score,[3],-0.211
same,PBM binding z-score,[4],0.184
same,PBM binding z-score,[5],-0.0847
same,PBM binding z-score,[6],-0.519
same,PBM binding z-score,[7],-1.1
same,PBM binding z-score,[8],-1.02
